Assay results published in PubChem BioAssay (NCATS).
Inconclusive results are not listed. Values without a mark were called inactive. Active and inactive are the calls of the source. Calls follow the shape of the dose curve; as a rule, active = well fitted cell-killing curve with a large enough effect; inconclusive = small, poorly fitted or top-dose-only effect, or effect the other way; inactive = no such curve, though single readings can be large or run the other way.

Experiment: Quantitative High-Throughput drug screen in 47 multiple myeloma cell lines against the NCATS MIPE library collection: Karpas25_ECACC cell viability assay (AID 1918968; also: nearly all actives have a fitted effect of over 35% in size)
Settings: Karpas25 myeloma viability, CellTiter-Glo ATP, 48 h; series mostly up to 45.8 µM; viability (% of control): at the top concentration
From the text: PI: Beverly A. Mock Ph.D.
Laboratory of Cancer Biology and Genetics,
Center for Cancer Research, National Cancer Institute,
National Institute of Health, Bethesda, Maryland
Drug resistance and disease progression are common in multiple myeloma (MM) patients, underscoring the need for new therapeutic combinations. […] We hypothesized that effective combinations would reduce MYC expression and enhance p16 activity. […] These preclinical data identify potentially useful drug combinations for evaluation in drug-resistant MM and reveal potential mechanisms of combined drug sensitivity.
Described herein is the primary MIPE qHTS used to cherrypick compounds. Validated compounds were then further tested for potential synergistic activiy.
[1] Peat TJ, Gaikwad SM, Dubois W, Gyabaah-Kessie N, Zhang S, Gorjifard S, Phyo Z, Andres M, Hughitt VK, Simpson RM, Miller MA, Girvin AT, Taylor A, Williams D, D'Antonio N, Zhang Y, Rajagopalan A, Flietner E, Wilson K, Zhang X, Shinn P, Klumpp-Thomas C, McKnight C, Itkin Z, Chen L, Kazandijian D, Zhang J, Michalowski AM, Simmons JK, Keats J, Thomas CJ, Mock BA. Drug combinations identified by high-throughput screening promote cell cycle transition and upregulate Smad pathways in myeloma. Cancer Lett. 2023 Aug 1;568:216284. doi: 10.1016/j.canlet.2023.216284. Epub 2023 Jun 24. PMID: 37356470; PMCID: PMC10408729.
SEQUENCE No. (e.g., 1, 2, 3, etc.); […] (e.g., Cells, Incubation, Reagent, etc.); VALUE and DESCRIPTION.
1; Cells; 5 uL; white, solid bottom 1536-well Greiner assay plate.
2; Compounds; 23 nL; Kalypsis pin tool (Wako USA) equipped with a 1536-well pin head to transfer to the assay plates.
3; Incubation; 48 hours; 37C incubation.
4; Reagent;5uL; CellTiter Glo (Promega).
5; Detector; 425V; Luminescence; Viewlux PerkinElmer.
NOTES (numbers refer to Sequence numbers above)
1. The cell-based screening methods employed in this study were like those previously published. Briefly, the corresponding myeloma cell lines were screened in 1,536-well plates with 500 cells, 5-uL per well for inhibition of cell viability (assessed by measuring ATP levels with CellTiterGlo).
2. NCATS MIPE 4.0 library of approved and investigational drugs were added using the Kalypsis pin tool. Wells treated with DMSO only for 100% viability and media only wells for 0% viability were used as controls.
3. The assay plates were covered and incubated for 48 hours in a 37C, 5% CO2 incubator with controlled humidity.
4. After 48 hours, CellTilter-GloTM luminescent substrate mix (Promega) reagent was added to the assay plate and plates we incubated for 5 min at room temperature.
5. Signal was measured as median relative luminescence units on a ViewLux (PerkinElmer) multiplate reader.
[1] Heske CM, Davis MI, Baumgart JT, Wilson K, Gormally MV, Chen L, Zhang X, Ceribelli M, Duveau DY, Guha R, Ferrer M, Arnaldez FI, Ji J, Tran HL, Zhang Y, Mendoza A, Helman LJ, Thomas CJ. Matrix Screen Identifies Synergistic Combination of PARP Inhibitors and Nicotinamide Phosphoribosyltransferase (NAMPT) Inhibitors in Ewing Sarcoma. Clin Cancer Res. 2017 Dec 1;23(23):7301-7311. doi: 10.1158/1078-0432.CCR-17-1121. Epub 2017 Sep 12. PMID: 28899971; PMCID: PMC6636827.
Potency is read from the fitted curve at half-maximal effect.

Structure (SMILES)	Potency	viability (% of control) [%]
O=c1cccc2n1CC1CNC[C@H]2C1	23500 nM (active)	–
CO[C@H]1CCC(O[C@H]2C[C@H]([C@]3(C)CC[C@]4(C[C@H](O)[C@@H](C)[C@@H]([C@@H](C)C=C(C)C(=O)[C@H](C)C[C@H](C)C(=O)O)O4)O3)O[C@]3(O[C@@H]([C@H]4O[C@@](O)(CO)[C@H](C)C[C@H]4C)C[C@H]3C)[C@H]2C)O[C@H]1C (stereo not given in full)	1480 nM (active)	–
CN1CCN(c2ccc([N+](=O)[O-])c3no[n+]([O-])c23)CC1	18700 nM (active)	–
COc1ccc2c(c[n+](C)c3c4cc5c(cc4ccc23)OCO5)c1OC	7430 nM (active)	–
Cc1[nH]nc2ccc(-c3cncc(OC[C@@H](N)Cc4c[nH]c5ccccc45)c3)cc12	2350 nM (active)	–
CSCC[C@@H](NC(=O)[C@@H](Cc1ccccc1)NC(=O)CNC(=O)CNC(=O)[C@@H](N)Cc1ccc(O)cc1)C(=O)O	–	108
CC[C@@H](C(N)=O)N1CCCC1=O	–	130
CN(C)NC(=O)CCC(=O)O	–	103
CCN1CCN(C(=O)Cc2ccc(Nc3ncc(F)c(Nc4ccc(C(=O)Nc5ccccc5Cl)cc4)n3)cc2)CC1	2350 nM (active)	–
CC(N[C@H]1C[C@H]1c1ccccc1)c1ccc2c(c1)OCCO2 (stereo not given in full)	–	95.8
CC(C)N[C@@H]1CCn2c(=O)[nH]c3cccc(c32)[C@@H]1O	187 nM (active)	–
C[C@@H]1[C@H](O)[C@@H](C)C=CC=CCCC=CC=CC=CC=C[C@H](O[C@H]2O[C@@H](C)[C@H](O)[C@@H](N)[C@@H]2O)CC2O[C@](O)(C[C@@H](O)[C@H](O)CC[C@@H](O)C[C@@H](O)C[C@@H](O)CC(=O)O[C@H]1C)C[C@H](O)[C@H]2C(=O)O	–	119
CCOC(=O)c1cncn1[C@H](C)c1ccccc1	–	95.4
C=C1C[C@H]2[C@H]3CCC(=O)[C@@]3(C)CC[C@@H]2[C@@]2(C)C=CC(=O)C=C12	16600 nM (active)	–
CC1=NN=C(c2ccc(N)cc2)c2cc3c(cc2C1)OCO3	–	124
CC=C(C)C(=O)O[C@H]1C(C)=C2[C@@H]3OC(=O)[C@@](C)(O)[C@@]3(O)[C@@H](OC(=O)CCC)C[C@](C)(OC(C)=O)[C@@H]2[C@@H]1OC(=O)CCCCCCC	83.3 nM (active)	–
O=c1[nH]c2ccccc2n1C1CCN(Cc2ccc(-c3[nH]c4cc5ncnc5cc4nc3-c3ccccc3)cc2)CC1	8330 nM (active)	–
C[C@]12CC[C@@H]3[C@@H](CCC4=CC(=O)CC[C@@H]43)[C@@H]1CC[C@@H]2OC(=O)CCc1ccccc1	–	131
CCCCCC[C@H]1C(=O)O[C@H](C)[C@H](NC(=O)c2cccc(NC=O)c2O)C(=O)O[C@@H](C)[C@@H]1OC(=O)CC(C)C	166 nM (active)	–
CC(=Cc1csc(C)n1)[C@@H]1C[C@H]2O[C@@H]2CCC[C@H](C)[C@@H](O)[C@@H](C)C(=O)C(C)(C)[C@@H](O)CC(=O)O1	–	69.2

Structure (SMILES)	Potency	viability (% of control) [%]
COC1=C[C@@H]2[C@@H]3Cc4ccc(OC)c(O)c4[C@]2(CCN3C)CC1=O	2960 nM (active)	–
CC(=CCCC1=CCC(C2=CC(=O)OC2O)OC1O)CCC1=C(C)CCCC1(C)C (stereo not given)	–	101
c1ccc2c(CN3CCNCC3)cccc2c1	–	112
COCC1(CO)C(=O)C2CCN1CC2 (stereo not given)	3720 nM (active)	–
Oc1ccc2c3c1O[C@H]1c4[nH]c5c(c4C[C@@]4(O)[C@@H](C2)N(CC2CC2)CC[C@]314)C[C@@]1(O)[C@H]2Cc3ccc(O)c4c3[C@@]1(CCN2CC1CC1)[C@H]5O4	–	105
Cc1ccccc1-n1c(Cn2ncc3c(N)ncnc32)nc2cccc(C)c2c1=O	264 nM (active)	–
COc1cccc2c1[C@]13CCN(CC4CC4)[C@H](C2)[C@]1(OC)CCC(=O)C3	–	107
COc1ccc2c(c1)[C@]13CCCCC1C(C2)N(C)CC3 (stereo not given in full)	–	94.6
C=CCON=C(C[C@H]1O[C@@H]2O[C@]3(C)CC[C@@H]4[C@H](C)CC[C@@H]([C@H]1C)[C@@]24OO3)[C@H]1O[C@@H]2O[C@]3(C)CC[C@H]4[C@H](C)CC[C@@H]([C@@H]1C)[C@@]24OO3	209 nM (active)	–
CC[C@@]1(O)C(=O)OCc2c1cc1n(c2=O)Cc2cc3ccccc3nc2-1	83.3 nM (active)	–
CC(=Cc1csc(C)n1)[C@@H]1C[C@H]2O[C@]2(C)CCC[C@H](C)[C@@H](O)[C@@H](C)C(=O)C(C)(C)[C@@H](O)CC(=O)O1	–	65.4
COc1cc([C@@H]2c3cc4c(cc3[C@@H](O)C3COC(=O)C32)OCO4)cc(OC)c1O (stereo not given in full)	59 nM (active)	–
COc1ccc(C(=O)c2c(C)n(CCN3CCOCC3)c3cc(I)ccc23)cc1	18700 nM (active)	–
COC1=CC(C)=C[C@@H](C)[C@@H](O)[C@@H](C)CC(C)=CC=C[C@H](OC)[C@H]([C@@H](C)[C@@H](O)[C@H](C)[C@@]2(O)C[C@@H](O)[C@H](C)[C@@H](C(C)C)O2)OC1=O	8.3 nM (active)	–
CC(C)(O)C=CC(=O)[C@](C)(O)[C@H]1[C@H](O)C[C@]2(C)[C@@H]3CC=C4[C@@H](C=C(O)C(=O)C4(C)C)[C@]3(C)C(=O)C[C@@]12C	29.6 nM (active)	–
CC(C)(C)[C@]1(O)C[C@@H]2OC(=O)C[C@@]23C(=O)O[C@@H]2OC(=O)[C@H](O)C213 (stereo not given in full)	–	130
O=S(=O)(CC1CS1)c1ccc(Oc2ccccc2)cc1 (stereo not given)	16600 nM (active)	–
CC(C)[C@]12O[C@@H]1[C@@H]1O[C@]13[C@]1(O[C@H]1C[C@@H]1C4=C(CC[C@@]13C)C(=O)OC4)[C@H]2O	–	2.18
C[C@@]12OC(=O)[C@]1([C@@H](O)[C@@H]1C=CCCC1)NC(=O)[C@H]2CCCl	1 nM (active)	–
CCN(CC)C(=O)c1ccc(C2=CC3(CCNCC3)Oc3cccc(O)c32)cc1	–	128
